Source: PubChem BioAssay (National Center for Advancing Translational Sciences (NCATS))
Shown are actives, neighbours in structure and some others; about 2.9% of the full set was active somewhere.
TSHR agonist: TSH receptor (human) agonism; P16473; HEK293-CNG-TSHR cells (CNG channel as cAMP sensor), membrane potential dye, cAMP; Potency, µM (series often up to 57.1 µM), inactives show at the highest dose activation, actives largely listed as activators; hit rate 0.48% among 73,000; active means well fitted activation curve with a large enough effect in the main read-out, with a control signal flat, not every such curve was filed as active; inconclusive means small, poorly fitted or top-dose-only effect, or a change in a side signal; inactive means no such curve, though single readings can be large or run the other way; % of control where 0% means no effect;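 further: the control signal comes from parental cells without the receptor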
Target sequence (P16473 whole entry, looked up): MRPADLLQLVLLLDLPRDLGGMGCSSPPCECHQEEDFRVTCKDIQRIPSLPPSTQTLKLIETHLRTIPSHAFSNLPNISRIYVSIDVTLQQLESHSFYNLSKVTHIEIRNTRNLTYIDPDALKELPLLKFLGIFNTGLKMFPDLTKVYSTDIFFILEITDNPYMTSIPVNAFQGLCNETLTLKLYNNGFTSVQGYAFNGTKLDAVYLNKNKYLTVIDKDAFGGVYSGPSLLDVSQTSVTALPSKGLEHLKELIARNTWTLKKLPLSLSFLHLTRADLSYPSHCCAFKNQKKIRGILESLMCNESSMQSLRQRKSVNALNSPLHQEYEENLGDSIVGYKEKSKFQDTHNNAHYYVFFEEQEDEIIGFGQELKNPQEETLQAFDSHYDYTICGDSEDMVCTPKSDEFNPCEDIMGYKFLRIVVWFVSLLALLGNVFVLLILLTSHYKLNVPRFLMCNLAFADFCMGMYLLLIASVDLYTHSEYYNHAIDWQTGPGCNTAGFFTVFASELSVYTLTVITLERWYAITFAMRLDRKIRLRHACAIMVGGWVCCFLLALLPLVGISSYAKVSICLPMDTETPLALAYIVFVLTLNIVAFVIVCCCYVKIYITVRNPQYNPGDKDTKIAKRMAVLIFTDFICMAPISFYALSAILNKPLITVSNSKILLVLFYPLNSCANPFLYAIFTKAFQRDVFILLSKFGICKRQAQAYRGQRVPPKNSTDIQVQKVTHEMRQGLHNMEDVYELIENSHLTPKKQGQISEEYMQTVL
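HEK 293 cells stably expressing TSHR and a modified CNG channel, with CNG-only parental cells as counterscreen, were preloaded 60 min at room temperature with membrane potential dye containing 100 uM RO 20-1724. Compound exposure was 30 min, and depolarization was read as fluorescence at 590 nm.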
HEK293 cAMP ctrl: counter-screen for TSHR agonists: cAMP increase in parental HEK293 | Potency, µM (top dose mostly 57.1 µM), without a hit: at the highest dose activation, most hits filed as activators | parental HEK293 CNG cAMP sensor, membrane potential fluorescence | AID 938 | hit rate 2.5% among 73,000; active means well fitted activation curve with a large enough effect; inconclusive means small, poorly fitted or top-dose-only effect; inactive means no such curve, though single readings can be large or run the other way; further: % of control where 0% means no effect; nearly all actives have a fitted effect of over 55% in size
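Counterscreen for endogenous-receptor signalling: CNG-channel HEK 293 cells report cAMP rise by membrane depolarization. After 60 min dye equilibration with 100 uM RO 20-1724, compounds incubated 30 min before bottom-read fluorescence at 590 nm.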
* marks the source's active call; other numbers are inactive results; ? = inconclusive; · = no result given; [ ] = remark or other dose. Potency means the concentration at half of the fitted maximal effect.

SMILES	TSHR agonist	HEK293 cAMP ctrl
O=C(O)c1ccc(C(=O)O)c(C(=O)Nc2ccc3c(c2)Cc2ccccc2-3)c1	3.3%[11.4 µM]	-7.3%[11.4 µM]
CCOC(=O)c1cnc(-n2nc(C)cc2C)nc1NCCc1ccccc1	?	25.1µM*
COc1cc(N=C(N)N=C(N)N)c2ncccc2c1	1.9%[11.4 µM]	5.5%[11.4 µM]
O=C(CCCC(=O)N1CCCc2ccccc21)N1CCCc2ccccc21	28.0%	23.6%
CC(C)(C)c1ccc(OCC2CO2)cc1 (stereo unspecified)	3.0%	21.4%
O=C(NC1CCCC1)C(c1ccsc1)N(Cc1ccco1)C(=O)Cc1cccs1 (stereo unspecified)	-22.6%	-14.2%
COc1ccc(-c2cc(C(F)F)n3ncc(C(=O)N4CCN5CCCC5C4)c3n2)cc1 (stereo unspecified)	?	15.8µM*
Cc1nc(N2CCC(C)CC2)c2oc3ccccc3c2n1	?	25.1µM*
COC(=O)c1ccc(CSc2nc3c(c(=O)n2-c2ccc(F)cc2)SCC3)o1	3.16µM*	26.0%
COc1ccc(C(c2nnnn2C2CCCCC2)N2CCN(c3ccc(OC)cc3)CC2)cc1 (stereo unspecified)	17.9%	15.9%
CCN(CC)c1ccc(/C=N/n2nnnc2N)c(O)c1	-18.0%	0.1%
COC(=O)N1CCC2(CCN(C(=O)Nc3ccc(OC)cc3)CC2)CC1	?	15.8µM*
CNC(=O)[C@H](C)[C@@H]1C[C@@]1(C)[C@@H](NC(=O)OCc1ccccc1)c1ccccc1	16.0%	12.3%
Cc1cc(OCC(=O)Nc2ccc3c(c2)OCCO3)ccc1Cl	?	0.251µM*
COc1ccccc1CNc1cc(-c2ccccc2Cl)ncn1	?	15.8µM*
CN(C)Cc1ccc(-c2cc3onc(-c4ccccc4)c3c(=O)n2C)cc1	·	-3.1%[11.4 µM]
CCOC(=O)C1=C(N)OC2=C(C(=O)CC(C)(C)C2)C1c1ccco1 (stereo unspecified)	?	25.1µM*
COC(=O)/C=C\CCc1coc(/C=C\CNC(=O)OC)n1	-5.1%[11.4 µM]	1.5%[11.4 µM]
O=C(O)CC12C[C@H]3C[C@@H](CC(O)(C3)C1)C2	2.3%[11.4 µM]	19.7%[11.4 µM]
COc1ccc(NC(=O)N2CC3(CCN(C(=O)c4ccc(OC)cc4)CC3)C2)cc1	4.9%	15.7%
CCn1c(SCC(=O)c2ccc(C)cc2)nnc1-c1ccoc1C	13.4%	33.8%
CC(=O)C1(C)CC2=C(CCCC2(C)C)CC1C (stereo unspecified)	3.5%	19.5%
CCN(CC)C(=O)CSc1nnc2sc3ccccc3n12	-1.7%	-0.3%
CC1(C)C(=O)NC2=C1C(=O)C(=O)c1ccccc12	-10.8%	-1.8%
CC(=O)[C@@H](C)CCO[C@@]1(C)OCC[C@@H]1C	-2.3%[11.4 µM]	-10.6%[11.4 µM]
SMILES	TSHR agonist	HEK293 cAMP ctrl
COc1ccc(C(=O)N(Cc2ccco2)C(C(=O)NC2CCCC2)c2ccc(O)cc2)cc1OC (stereo unspecified)	19.7%	13.3%
Cc1ccc(C(C)C)c(OCC(=O)Nc2ccccc2N2CCN(C)CC2)c1	28.5%	25.3%
CCC(C)(C)OC	?	-4.1%
O=C(O)CCC(=O)N(Cc1cccnc1)Cc1cccc(F)c1	0.0%	9.7%
CC(=O)OCC1OC(C#Cc2ccc(Cl)cc2)C=CC1OC(C)=O (stereo unspecified)	6.8%[11.4 µM]	-4.4%[11.4 µM]
CS(=O)(=O)Nc1cccc(-c2nc(NCc3cccnc3)c3ccccc3n2)c1	·	-1.1%
c1ccc(Cc2nn3c(C4COc5ccccc5O4)nnc3s2)cc1 (stereo unspecified)	17.9%	4.7%
CC1CC(C)CN(c2oc(-c3ccco3)nc2C#N)C1 (stereo unspecified)	?	15.8µM*
COc1cc(C(c2nnnn2C2CCCC2)N2CCN(C)CC2)cc(OC)c1OC (stereo unspecified)	-1.4%	-4.5%
CCOc1ccc2cc(C#N)c(SCC(=O)N3CCOCC3)nc2c1	6.2%	10.1%
Cc1ccc(-n2nnnc2SCC(=O)c2cc(C)n(-c3cc(C)on3)c2C)c(C)c1	23.2%[11.4 µM]	25.1%
CCOc1ccc2nc(SCC(=O)N3CCCCCC3)c(C#N)cc2c1	?	15.8µM*
CCC1CCCCN1C(=O)COC(=O)c1cc2ccccc2cc1O (stereo unspecified)	?	31.6µM*
COC(=O)[C@@H]1CC[C@H](C)[C@@H](c2ccc(C)cc2)N1C(=O)c1ccc(/C=N\O[C@@H](C)CN2CCCc3nc(C)c(C)cc32)cc1	3.2%[11.4 µM]	14.7%[11.4 µM]
CCOc1ccccc1NC(=O)N1CCCC1C(=O)Nc1nnc(CC)s1 (stereo unspecified)	5.0%	5.8%
C=CC1=C(C)C2=NC1=CC1=NC(=CC3=NC(=CC4=NC(=C2)C(C)=C4CCC(=O)O)C(CCC(=O)O)=C3C)C(C=C)=C1C.[Zn]	?	-30.4%
Cc1oc(-c2nc3ccccc3n2C)cc1C(=O)c1ccccc1	?	25.1µM*
COc1ccc2c(c1)[n+]([O-])c(/C(C)=N/NC(N)=S)c(C)[n+]2[O-]	2.0%[11.4 µM]	-2.6%[11.4 µM]
CCCn1c(SCC(=O)Nc2ccc3c(c2)OCO3)nc2c1c(=O)n(C)c(=O)n2C	-1.4%	14.7%
COc1ccccc1CNc1cc(-c2ccc(C(=O)N(C)C)cc2)ncn1	12.8%	2.3%
CN1CCN(C(=O)c2cc(Cl)ccc2Cl)CC1	?	31.6µM*
O=C1C=C[C@@H](O)[C@@H]2[C@H]3C(=O)N(c4ccc(F)cc4F)C(=O)[C@@H]3CC[C@@H]12	2.1%[11.4 µM]	-2.6%[11.4 µM]
N#Cc1nc(-c2ccco2)oc1N1CCN(C(c2ccccc2)c2ccccc2)CC1	3.98µM*	12.6%
c1ccc2c(N3CCOCC3)nc(-c3ccoc3)nc2c1	·	13.5%
O=C(O)Cn1c(=O)oc2cc(S(=O)(=O)N3CCOCC3)ccc21	1.8%	3.6%
SMILES	TSHR agonist	HEK293 cAMP ctrl
CCc1ccccc1NS(=O)(=O)c1ccc(SC)cc1	25.1µM*	14.6%
c1ccc2c(c1)Cn1c-2nc2ccccc21	?	15.8µM*
CC(=O)Nc1nc(NC(C)=O)c2[nH]c(CO)nc2n1	-5.7%[11.4 µM]	4.5%[11.4 µM]
COc1cc(OC)c(/C=C2/C(=O)Nc3ccccc32)c(OC)c1	15.1%	-6.3%
Cc1cc(-n2c(C)cc(C(=O)CSc3nnnn3-c3ccccc3)c2C)no1	20µM*	23.6%
COC(=O)c1ccc(CSc2nc3c(c(=O)n2-c2ccccc2)SCC3)o1	-4.9%	-4.1%
O=C(Nc1ccccc1)c1cccc(-c2nnc(-c3ccccc3)o2)c1	?	31.6µM*
CCOC(=O)C1CCN(c2c(NCc3ccc(C(=O)O)cc3)c(=O)c2=O)CC1	5.6%	2.1%
CCOn1c(=O)c(=O)n(OCc2ccccc2)c2ccccc21	3.16µM*	4.0%[11.4 µM]
CCn1c(SCC(=O)N2CCCC2)nc2c(c1=O)SC(C)C2 (stereo unspecified)	·	20.8%
COc1ccc(-c2cc(C(F)F)n3ncc(C(=O)NCC4CCCO4)c3n2)cc1 (stereo unspecified)	?	7.94µM*
O=C(N1CCOCC1)N1CCN(c2ccccn2)CC1	-3.4%	-20.9%
O=C(c1ccco1)N1CCCC(c2ccccc2)C1 (stereo unspecified)	6.3%	10.7%
COc1ccccc1NC(=O)c1cc(Cl)ccc1NC(=O)c1ccco1	?	25.1µM*
CCOC(=O)c1sc(NC(=O)CSc2nnnn2-c2ccc(C)cc2C)nc1C	?	25.1µM*
